This note sets out measurements from ChEMBL document CHEMBL4513146, “CO-ADD screening of Karazin Kharkiv National University (Ukraine) compounds”.

Potency and affinity values are given separately.

Usually Inhibition stands for the change of the read-out against control, counted positive when it falls.

The test system of one assay is Klebsiella pneumoniae. Particulars: Concentration 32 ug.mL-1;; ASSAY_TEST Inhibition of Bacterial Growth; detection method Absorption (OD600); MEDIA CAMHB; plate type 384well; NBS; CORNING #3640; time 18 hr.
A further assay has as its system Candida albicans. Particulars: Concentration 32 ug.mL-1; ASSAY_TEST Inhibition of Fungal Growth; detection method Absorption (OD530).
The next assay has as its system Cryptococcus neoformans. Particulars: Concentration 32 ug.mL-1; ASSAY_TEST Inhibition of Fungal Growth; detection method Resazurin; Absorption (OD600-OD570); plate type 384well; NBS; CORNING #3640.

In the case of `O=S(=O)(c1ccc2nncn2c1)N(Cc1cc(F)cc(F)c1)c1ccc(F)c(F)c1`, the Inhibition in the assay on Klebsiella pneumoniae is 12.12%; in the assay on Candida albicans it was 1.89%; with Cryptococcus neoformans, -12.17%.

For the molecule `O=c1c2nnc(SCc3ccccc3Cl)n2ccn1-c1ccc(F)c(F)c1`, the Inhibition in the assay with Klebsiella pneumoniae is 8.56%; in the assay with Candida albicans, 3.72%; with Cryptococcus neoformans it was -8.25%.

For the molecule `Cc1nnc2ccc(S(=O)(=O)N(Cc3ccccc3F)c3cc(F)cc(F)c3)cn12`, the Inhibition in the assay with Klebsiella pneumoniae was -4.61%; in the assay with Candida albicans it was 2.54%; with Cryptococcus neoformans it was -9.43%.

Take `COc1ccc(Cn2nc3ccc(-c4ccccc4)nn3c2=O)cc1F`: the Inhibition is 8.32% with Klebsiella pneumoniae, 1.33% in the assay on Candida albicans and -0.36% in the assay on Cryptococcus neoformans.

Take `Cc1ccc(C)c(NC(=O)Cn2nc3c(N4CCCC(C)C4)nccn3c2=O)c1` (stereo not given): the Inhibition is reported as 3.52% in the assay on Klebsiella pneumoniae, 2.37% in the assay on Candida albicans and -8.1% in the assay on Cryptococcus neoformans.

Turning to `O=C(Cn1nc2c(SC3CCCCC3)nccn2c1=O)Nc1ccccc1F`, the Inhibition in the assay with Klebsiella pneumoniae was 4.58%; in the assay on Candida albicans, 0.33%; with Cryptococcus neoformans, -26.33%.

Turning to `COc1ccc(NC(=O)C(C)Sc2nnc3c(=O)n(-c4cccc(OC)c4)ccn23)cc1` (stereo not given), the Inhibition in the assay with Klebsiella pneumoniae is 4.86%; in the assay with Candida albicans, -0.02%; in the assay with Cryptococcus neoformans it was -10.81%.

For the molecule `Cc1ccc(Sc2nccn3c(=O)n(CC(=O)Nc4ccc(C)cc4Br)nc23)c(C)c1`, the Inhibition is given as 10.73% in the assay on Klebsiella pneumoniae, 2.86% in the assay with Candida albicans and -20.37% in the assay with Cryptococcus neoformans.

Regarding `CCC(C)NC(=O)Cn1nc2n(CC(C)C)c(=O)c3ccc(C(=O)NC4CCCCC4)cc3n2c1=O` (stereo not given), the Inhibition in the assay on Klebsiella pneumoniae was 0.48%; with Candida albicans, -1.97%; with Cryptococcus neoformans, -14.64%.

Consider `Cn1c(=O)c2sccc2n2c(=O)n(CCOc3ccccc3)nc12`, for which the Inhibition in the assay on Klebsiella pneumoniae is on record as 1.76%; with Candida albicans it was -1.1%; with Cryptococcus neoformans, -29.95%.
